# Assays:
# Assay in all cases: DAPPL (digital affinity profiling via proximity ligation, sequencing); 10 mM Tris-HCl pH 7.5, 50 mM NaCl, 1 mM DTT, 4% glycerol, room temperature, 30 min; GST-TFs on glutathione beads, 16-mer random dsDNA library, 0.1% formaldehyde crosslink after washing; high values mean tight binding
# HSF1 = HSF1 (Homo sapiens, UniProt Q00613 1-529); settings: protein: recombinant; tags: N-terminal GST; chain copies: 3; dsDNA, one strand shown
# Outline: (§1)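 In yeast, human transcription factors were expressed with a GST fusion, then pulled down on glutathione beads and given DNA barcodes. Pooled with a tag-only sample, they were exposed to 200 nmole of a 16-mer random double-stranded DNA library (Tris/NaCl/DTT/glycerol buffer, room temperature, 30 min), washed, crosslinked with 0.1% formaldehyde, proximity-ligated using BsaI/T4 ligase for 1 h at 37 °C, PCR-amplified and read on an Illumina NextSeq500. Each hexamer's frequency of reads for a factor, divided by the matching frequency for the tag-only sample, gives the binding signal.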
# ELK1 = biological target: T1, ELK1 (Homo sapiens, UniProt P19419 1-428); settings: protein: recombinant; tags: N-terminal GST; dsDNA, one strand shown
# T1 sequence: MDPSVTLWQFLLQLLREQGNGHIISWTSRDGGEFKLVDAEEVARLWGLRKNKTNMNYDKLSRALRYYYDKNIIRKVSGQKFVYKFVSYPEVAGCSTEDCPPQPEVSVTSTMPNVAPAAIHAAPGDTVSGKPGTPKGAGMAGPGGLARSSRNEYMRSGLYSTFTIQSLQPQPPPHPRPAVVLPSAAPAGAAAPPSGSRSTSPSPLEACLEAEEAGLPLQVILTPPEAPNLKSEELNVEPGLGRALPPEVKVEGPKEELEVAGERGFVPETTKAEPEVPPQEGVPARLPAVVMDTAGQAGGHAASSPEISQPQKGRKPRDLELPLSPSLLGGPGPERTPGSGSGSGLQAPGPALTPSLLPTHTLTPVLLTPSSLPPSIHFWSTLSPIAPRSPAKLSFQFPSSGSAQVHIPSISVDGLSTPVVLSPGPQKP
# Outline: as §1
# GABPA = biological target: T2, GABPA (Homo sapiens, UniProt Q06546 1-454); settings: protein: recombinant; tags: N-terminal GST; dsDNA, one strand shown
# T2 sequence: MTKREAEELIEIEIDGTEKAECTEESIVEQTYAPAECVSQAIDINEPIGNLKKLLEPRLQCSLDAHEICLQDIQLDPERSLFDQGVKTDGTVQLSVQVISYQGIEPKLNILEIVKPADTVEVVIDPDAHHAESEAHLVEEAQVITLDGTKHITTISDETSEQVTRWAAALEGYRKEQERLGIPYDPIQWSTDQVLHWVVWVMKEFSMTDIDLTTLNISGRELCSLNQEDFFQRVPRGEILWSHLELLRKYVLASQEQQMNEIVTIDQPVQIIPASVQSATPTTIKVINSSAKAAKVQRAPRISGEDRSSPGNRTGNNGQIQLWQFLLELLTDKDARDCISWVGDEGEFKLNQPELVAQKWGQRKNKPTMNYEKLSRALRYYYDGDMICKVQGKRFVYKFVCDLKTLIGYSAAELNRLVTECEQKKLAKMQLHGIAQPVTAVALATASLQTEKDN
# Outline: as §1
# ELF1 = ELF1 (Homo sapiens, UniProt P32519 1-619); settings: protein: recombinant; tags: N-terminal GST; dsDNA, one strand shown
# Outline: as §1
# SPIB = SPIB (Homo sapiens, UniProt Q01892 1-262); settings: protein: recombinant; tags: N-terminal GST; dsDNA, one strand shown
# Outline: as §1
# ELK3 = biological target: T3, ELK3 (Homo sapiens, UniProt P41970 1-407); settings: protein: recombinant; tags: N-terminal GST; dsDNA, one strand shown
# T3 sequence: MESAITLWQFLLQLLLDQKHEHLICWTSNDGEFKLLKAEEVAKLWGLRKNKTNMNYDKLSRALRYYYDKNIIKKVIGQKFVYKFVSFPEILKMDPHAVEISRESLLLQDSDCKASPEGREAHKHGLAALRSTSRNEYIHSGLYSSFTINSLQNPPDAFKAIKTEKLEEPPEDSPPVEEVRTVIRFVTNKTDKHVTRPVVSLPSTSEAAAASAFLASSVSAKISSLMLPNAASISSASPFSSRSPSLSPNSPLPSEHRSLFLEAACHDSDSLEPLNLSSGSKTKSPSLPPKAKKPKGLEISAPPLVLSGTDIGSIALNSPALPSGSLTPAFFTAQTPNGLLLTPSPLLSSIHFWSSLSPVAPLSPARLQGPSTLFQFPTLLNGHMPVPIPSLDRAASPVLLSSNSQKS
# Outline: as §1
# FEV = biological target: T4, FEV (Homo sapiens, UniProt Q99581 1-238); settings: protein: recombinant; tags: N-terminal GST; dsDNA, one strand shown
# T4 sequence: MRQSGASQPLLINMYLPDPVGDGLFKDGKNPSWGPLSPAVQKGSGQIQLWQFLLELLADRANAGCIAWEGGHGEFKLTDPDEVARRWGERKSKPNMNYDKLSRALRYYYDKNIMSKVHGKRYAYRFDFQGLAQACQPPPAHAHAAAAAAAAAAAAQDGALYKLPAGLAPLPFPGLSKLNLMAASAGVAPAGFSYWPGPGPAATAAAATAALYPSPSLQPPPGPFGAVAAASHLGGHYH
# Outline: as §1
# SPIC = biological target: T5, SPIC (Homo sapiens, UniProt Q8N5J4 1-248); settings: protein: recombinant; tags: N-terminal GST; dsDNA, one strand shown
# T5 sequence: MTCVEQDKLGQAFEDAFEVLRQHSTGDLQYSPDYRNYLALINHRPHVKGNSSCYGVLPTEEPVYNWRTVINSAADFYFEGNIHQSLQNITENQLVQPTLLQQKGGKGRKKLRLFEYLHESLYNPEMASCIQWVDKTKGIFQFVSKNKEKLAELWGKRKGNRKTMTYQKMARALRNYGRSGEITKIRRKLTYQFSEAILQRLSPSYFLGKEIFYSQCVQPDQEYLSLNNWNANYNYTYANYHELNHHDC
# Outline: as §1
# ELK4 = biological target: T6, ELK4 (Homo sapiens, UniProt P28324-2 1-405); settings: protein: recombinant; tags: N-terminal GST; dsDNA, one strand shown
# T6 sequence: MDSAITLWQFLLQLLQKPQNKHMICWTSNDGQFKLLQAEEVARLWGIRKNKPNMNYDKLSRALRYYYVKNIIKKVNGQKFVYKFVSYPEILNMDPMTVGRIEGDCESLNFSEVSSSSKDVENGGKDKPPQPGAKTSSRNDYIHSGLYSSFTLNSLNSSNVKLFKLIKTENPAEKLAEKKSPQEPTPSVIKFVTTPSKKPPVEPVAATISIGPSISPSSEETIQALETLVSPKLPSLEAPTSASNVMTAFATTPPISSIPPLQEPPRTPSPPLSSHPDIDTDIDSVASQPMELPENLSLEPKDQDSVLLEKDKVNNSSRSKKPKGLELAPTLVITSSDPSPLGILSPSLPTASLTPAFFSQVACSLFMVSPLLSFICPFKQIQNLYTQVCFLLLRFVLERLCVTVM
# Outline: as §1
# CRX = CRX (Homo sapiens, UniProt O43186 1-299); settings: protein: recombinant; tags: N-terminal GST; dsDNA, one strand shown
# Outline: as §1
# ERF = biological target: T7, ERF (Homo sapiens, UniProt P50548 1-548); settings: protein: recombinant; tags: N-terminal GST; dsDNA, one strand shown
# T7 sequence: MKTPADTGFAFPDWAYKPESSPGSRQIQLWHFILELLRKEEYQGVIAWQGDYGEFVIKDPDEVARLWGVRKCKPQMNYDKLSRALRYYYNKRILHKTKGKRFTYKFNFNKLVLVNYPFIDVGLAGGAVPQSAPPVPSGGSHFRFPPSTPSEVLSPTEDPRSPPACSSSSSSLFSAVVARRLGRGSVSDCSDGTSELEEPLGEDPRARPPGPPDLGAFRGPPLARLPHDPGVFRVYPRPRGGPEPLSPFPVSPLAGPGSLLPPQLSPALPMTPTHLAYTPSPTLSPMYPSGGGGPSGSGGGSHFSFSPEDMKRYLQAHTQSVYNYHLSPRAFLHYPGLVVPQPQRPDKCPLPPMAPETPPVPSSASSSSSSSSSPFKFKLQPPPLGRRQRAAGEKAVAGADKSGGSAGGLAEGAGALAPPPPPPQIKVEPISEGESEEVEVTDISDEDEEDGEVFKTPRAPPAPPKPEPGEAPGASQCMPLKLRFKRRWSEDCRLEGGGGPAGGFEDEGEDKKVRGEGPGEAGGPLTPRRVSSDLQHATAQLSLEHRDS
# Outline: as §1
# ETV3L = biological target: T8, ETV3L (Homo sapiens, UniProt Q6ZN32 1-361); settings: protein: recombinant; tags: N-terminal GST; dsDNA, one strand shown
# T8 sequence: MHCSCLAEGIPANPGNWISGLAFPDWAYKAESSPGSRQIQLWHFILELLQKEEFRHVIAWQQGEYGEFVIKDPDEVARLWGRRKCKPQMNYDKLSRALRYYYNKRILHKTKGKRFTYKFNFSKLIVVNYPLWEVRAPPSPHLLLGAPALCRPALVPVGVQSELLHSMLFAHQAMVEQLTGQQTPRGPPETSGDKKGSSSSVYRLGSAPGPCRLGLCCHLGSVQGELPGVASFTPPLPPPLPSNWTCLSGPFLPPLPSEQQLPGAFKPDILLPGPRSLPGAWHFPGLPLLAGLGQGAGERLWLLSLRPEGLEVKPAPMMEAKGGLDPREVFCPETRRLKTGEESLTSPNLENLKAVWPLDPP
# Outline: as §1
# ETS2 = biological target: T9, ETS2 (Homo sapiens, UniProt P15036 1-469); settings: protein: recombinant; tags: N-terminal GST; dsDNA, one strand shown
# T9 sequence: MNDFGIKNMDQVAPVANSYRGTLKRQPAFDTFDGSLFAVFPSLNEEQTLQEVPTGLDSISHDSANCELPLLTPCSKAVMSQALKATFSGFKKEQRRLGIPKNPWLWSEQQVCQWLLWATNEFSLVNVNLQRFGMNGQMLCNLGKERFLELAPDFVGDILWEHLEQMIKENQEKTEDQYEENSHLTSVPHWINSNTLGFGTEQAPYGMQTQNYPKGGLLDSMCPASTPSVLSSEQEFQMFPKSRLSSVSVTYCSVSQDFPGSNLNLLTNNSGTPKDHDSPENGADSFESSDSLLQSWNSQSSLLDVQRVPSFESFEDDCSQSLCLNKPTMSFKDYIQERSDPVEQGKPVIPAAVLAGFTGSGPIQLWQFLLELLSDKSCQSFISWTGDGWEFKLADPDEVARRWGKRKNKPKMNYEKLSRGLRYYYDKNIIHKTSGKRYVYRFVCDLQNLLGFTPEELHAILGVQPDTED
# Outline: as §1
# SPDEF = biological target: T10, SPDEF (Homo sapiens, UniProt O95238 1-335); settings: protein: recombinant; tags: N-terminal GST; dsDNA, one strand shown
# T10 sequence: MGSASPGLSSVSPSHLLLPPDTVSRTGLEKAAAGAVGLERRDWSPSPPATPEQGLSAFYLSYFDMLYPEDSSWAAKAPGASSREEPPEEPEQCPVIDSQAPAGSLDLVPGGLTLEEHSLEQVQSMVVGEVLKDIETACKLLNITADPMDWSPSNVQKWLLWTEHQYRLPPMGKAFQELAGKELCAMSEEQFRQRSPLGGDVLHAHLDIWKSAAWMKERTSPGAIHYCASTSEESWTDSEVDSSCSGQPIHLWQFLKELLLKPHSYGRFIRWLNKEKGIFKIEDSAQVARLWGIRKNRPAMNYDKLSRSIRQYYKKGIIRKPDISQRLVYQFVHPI
# Outline: as §1
# ETV7 = biological target: T11, ETV7 (Homo sapiens, UniProt Q9Y603 1-341); settings: protein: recombinant; tags: N-terminal GST; dsDNA, one strand shown
# T11 sequence: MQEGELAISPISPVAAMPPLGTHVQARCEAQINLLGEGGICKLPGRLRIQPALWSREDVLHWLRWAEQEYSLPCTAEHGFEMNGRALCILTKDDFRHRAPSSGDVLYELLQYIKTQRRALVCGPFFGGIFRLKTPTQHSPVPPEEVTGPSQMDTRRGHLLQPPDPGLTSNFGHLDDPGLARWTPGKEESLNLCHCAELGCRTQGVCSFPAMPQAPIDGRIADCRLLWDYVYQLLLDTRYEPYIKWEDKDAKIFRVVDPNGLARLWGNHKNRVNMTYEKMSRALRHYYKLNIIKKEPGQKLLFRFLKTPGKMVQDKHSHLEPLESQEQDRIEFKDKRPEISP
# Outline: as §1
# ETV3 = biological target: T12, ETV3 (Homo sapiens, UniProt P41162-2 1-143); settings: protein: recombinant; tags: N-terminal GST; dsDNA, one strand shown
# T12 sequence: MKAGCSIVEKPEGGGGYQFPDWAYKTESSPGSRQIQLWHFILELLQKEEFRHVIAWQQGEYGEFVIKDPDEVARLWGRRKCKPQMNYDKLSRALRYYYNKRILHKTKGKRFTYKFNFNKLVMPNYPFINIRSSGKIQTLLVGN
# Outline: as §1
# HSF1, sequence (Q00613 whole entry, the tested form may be a part): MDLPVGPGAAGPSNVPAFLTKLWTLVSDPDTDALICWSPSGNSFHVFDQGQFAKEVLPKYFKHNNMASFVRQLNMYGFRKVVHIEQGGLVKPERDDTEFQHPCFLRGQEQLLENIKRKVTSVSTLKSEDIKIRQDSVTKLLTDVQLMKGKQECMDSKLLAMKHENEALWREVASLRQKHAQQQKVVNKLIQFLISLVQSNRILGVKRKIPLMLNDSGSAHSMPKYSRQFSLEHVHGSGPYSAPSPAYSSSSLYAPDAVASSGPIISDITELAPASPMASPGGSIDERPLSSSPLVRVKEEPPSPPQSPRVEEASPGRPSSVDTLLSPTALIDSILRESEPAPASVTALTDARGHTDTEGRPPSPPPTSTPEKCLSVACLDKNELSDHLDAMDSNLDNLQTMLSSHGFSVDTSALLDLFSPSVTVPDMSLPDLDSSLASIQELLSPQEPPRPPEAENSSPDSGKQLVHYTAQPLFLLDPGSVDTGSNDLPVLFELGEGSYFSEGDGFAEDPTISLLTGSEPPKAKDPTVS
# ELF1, sequence (P32519 whole entry): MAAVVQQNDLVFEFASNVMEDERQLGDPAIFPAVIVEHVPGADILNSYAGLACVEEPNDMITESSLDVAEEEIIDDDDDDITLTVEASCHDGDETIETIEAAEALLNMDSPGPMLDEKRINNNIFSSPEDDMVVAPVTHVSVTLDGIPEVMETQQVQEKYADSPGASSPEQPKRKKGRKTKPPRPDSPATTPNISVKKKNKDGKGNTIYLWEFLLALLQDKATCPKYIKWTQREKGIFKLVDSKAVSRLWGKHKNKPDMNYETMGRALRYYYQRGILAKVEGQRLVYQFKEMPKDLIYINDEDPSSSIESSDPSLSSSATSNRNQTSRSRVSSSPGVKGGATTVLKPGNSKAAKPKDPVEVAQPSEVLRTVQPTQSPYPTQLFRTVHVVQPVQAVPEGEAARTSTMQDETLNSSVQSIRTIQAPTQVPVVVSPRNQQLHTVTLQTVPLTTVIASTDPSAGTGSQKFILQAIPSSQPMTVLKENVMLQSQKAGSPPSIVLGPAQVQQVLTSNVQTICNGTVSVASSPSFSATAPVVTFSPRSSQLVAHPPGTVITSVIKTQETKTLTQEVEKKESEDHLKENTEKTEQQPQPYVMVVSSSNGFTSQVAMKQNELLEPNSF
# CRX, sequence (O43186 whole entry): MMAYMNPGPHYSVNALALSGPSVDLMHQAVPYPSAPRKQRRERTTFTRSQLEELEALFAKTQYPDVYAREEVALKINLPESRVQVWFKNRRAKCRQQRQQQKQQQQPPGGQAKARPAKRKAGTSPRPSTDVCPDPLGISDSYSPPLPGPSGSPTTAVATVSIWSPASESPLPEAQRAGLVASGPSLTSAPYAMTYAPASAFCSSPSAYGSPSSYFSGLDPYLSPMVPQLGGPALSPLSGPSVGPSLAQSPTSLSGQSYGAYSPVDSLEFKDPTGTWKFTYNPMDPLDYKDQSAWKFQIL
# SPIB, sequence (Q01892 whole entry): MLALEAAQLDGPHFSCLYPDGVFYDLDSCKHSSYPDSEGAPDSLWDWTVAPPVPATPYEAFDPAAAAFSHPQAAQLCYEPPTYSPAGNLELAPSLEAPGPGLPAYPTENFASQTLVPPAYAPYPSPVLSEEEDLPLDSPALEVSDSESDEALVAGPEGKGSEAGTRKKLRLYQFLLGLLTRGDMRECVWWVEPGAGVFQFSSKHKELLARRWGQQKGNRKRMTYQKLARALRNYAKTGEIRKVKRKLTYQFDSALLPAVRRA
Sequence,binding signal (HSF1),binding signal (ELK1),binding signal (GABPA),binding signal (ELF1),binding signal (SPIB),binding signal (ELK3),binding signal (FEV),binding signal (SPIC),binding signal (ELK4),binding signal (CRX),binding signal (ERF),binding signal (ETV3L),binding signal (ETS2),binding signal (SPDEF),binding signal (ETV7),binding signal (ETV3)
CGAGTA,"1.1 fold enrichment (6-mer frequency, TF over GST control)",–,–,–,–,–,–,–,–,–,–,–,–,–,–,–
TCGCAT,"1.04 fold enrichment (6-mer frequency, TF over GST control)","1.06 fold enrichment (6-mer frequency, TF over GST control)","1.02 fold enrichment (6-mer frequency, TF over GST control)","1.04 fold enrichment (6-mer frequency, TF over GST control)","1.06 fold enrichment (6-mer frequency, TF over GST control)","1.01 fold enrichment (6-mer frequency, TF over GST control)","1.08 fold enrichment (6-mer frequency, TF over GST control)","1.02 fold enrichment (6-mer frequency, TF over GST control)","1.08 fold enrichment (6-mer frequency, TF over GST control)","1.15 fold enrichment (6-mer frequency, TF over GST control)","1.07 fold enrichment (6-mer frequency, TF over GST control)","1.03 fold enrichment (6-mer frequency, TF over GST control)","1.04 fold enrichment (6-mer frequency, TF over GST control)","1.03 fold enrichment (6-mer frequency, TF over GST control)","1.01 fold enrichment (6-mer frequency, TF over GST control)","1.03 fold enrichment (6-mer frequency, TF over GST control)"

# Reference: paper PMC7862700, “An all-to-all approach to the identification of sequence-specific readers for epigenetic DNA modifications on cytosine”
